Results: PubChem BioAssay AID540335 (Broad Institute, 2011)
The whole screen tested about 1,300 compounds, of which about 270 (21%) were called active. The list is a sample of the results. Potency and affinity values are given separately. A number with no mark means an inactive call.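 The calls were made as follows: active = dose-dependent rise or fall in viability, either side of zero, with half-maximal concentration at or below a set limit; inconclusive = flat curve at 30 to 70% viability loss, or poor fit; inactive = flat within 30% either way, or potency beyond limit.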

Experiment: proliferation inhibition in MITF-low A375 cells – cell-based, cherry-pick samples, set 2, counter-screen for MITF modulator project, dose response (AID 540335);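 also: A375 human melanoma cells which do not depend on MITF; 0% = median of neutral control wells and 100% = double that signal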
Details: CellTiter-Glo ATP luminescence, 24 h; series mostly up to 35 µM; activity change, negative = decreased viability: at the top concentration

Going from CN1CCN(C2=C(NS(=O)(=O)c3cccs3)C(=O)c3ccccc3C2=O)CC1 to CCN(CC)CCn1nc2c3c(cccc3c1=O)-c1ccccc1-2, the “activity change, negative = decreased viability” value falls from -13.3% to -17.6%.

Compared with COc1ccc2nc(C)cc(NCc3cccc(C(F)(F)F)c3)c2c1, Cc1ccc(C(=O)c2cccc(N)c2)cc1C is higher in “activity change, negative = decreased viability” value: -29.6% for the first, 11.7% for the second.

Going from O=C1C=CC(=C(c2ccc(O)cc2)c2ccc(O)cc2)C=C1 to Cc1cc(/C(N)=N/OC(=O)c2ccc(Cl)cc2)no1, the “activity change, negative = decreased viability” value rises from -22.9% to 7.61%.

First: CC(C)(C)C(=O)/C(=C/c1ccncc1)n1cncn1
Second: Cc1cc2ncn(/N=C/c3ccc([N+](=O)[O-])o3)c2cc1C
The “activity change, negative = decreased viability” value of the first is higher: 7.09% for the first, -15.1% for the second.

Compared with O=C(Nc1ccc2oc(-c3cccnc3)nc2c1)c1ccc([N+](=O)[O-])o1, O=C(Nc1ccc(-c2nc3ncccc3o2)cc1)c1ccc([N+](=O)[O-])o1 is lower in “activity change, negative = decreased viability” value: -6.09% for the first, -6.72% for the second.

Going from COc1ccccc1NC(=O)c1nc(S(=O)(=O)Cc2ccccc2)ncc1Cl to CC(=O)Nc1ccc(NC(=O)c2nc(S(=O)(=O)Cc3ccccc3)ncc2Cl)cc1, the “activity change, negative = decreased viability” value falls from -24.6% to -26.8%.

Going from COc1cc(NC(=O)COc2cc(O)c3c(c2)OC(C)(C)CC3=O)cc(OC)c1OC to COc1cc(C2C(C#N)=C(N)Oc3cc4c(cc32)OCO4)cc(OC)c1OC (centres undefined), the “activity change, negative = decreased viability” value rises from -22.9% to 8.17%.

Compared with O=C(CCl)Nc1cccc(S(=O)(=O)N2CCCCCC2)c1, Cc1ccc(NC(=O)CCl)cc1S(=O)(=O)N1CCCCCC1 is higher in “activity change, negative = decreased viability” value: -32% for the first, -23.1% for the second.

Compared with CCCCN1CCc2c1nc1ccc(Br)cc1c2N, O=C(Nc1ccc2nc3n(c(=O)c2c1)CCCCC3)c1cc([N+](=O)[O-])ccc1F is higher in “activity change, negative = decreased viability” value: -11.7% for the first, 47.5% for the second.

First: O=C(COC(=O)c1ccccc1C(=O)c1ccc(Cl)c([N+](=O)[O-])c1)NC1CC1
Second: O=C(N/N=C/c1ccc([N+](=O)[O-])o1)c1cc2ccccc2o1
The “activity change, negative = decreased viability” value of the first is higher: 16.1% for the first, -33.2% for the second.

First: CCOc1ccc(-c2ccc(SC)nn2)cc1
Second: CCOc1ccc(-n2c(C)cc(C(=O)CCl)c2C)cc1
The “activity change, negative = decreased viability” value of the first is lower: -38.4% for the first, -8.17% for the second.

First: Cc1ccc(C(=O)N/N=C\c2ccc([N+](=O)[O-])s2)cn1
Second: Cc1ccccc1C(=O)N/N=C/c1ccc([N+](=O)[O-])s1
The “activity change, negative = decreased viability” value of the first is lower: -30.2% for the first, -20.2% for the second.

Compared with CCN(CC)CCNC(=O)C1CCN(S(=O)(=O)c2c(C)noc2/C=C/c2ccccc2F)CC1, N=c1n(CCN2CCCC2)c2ccccc2n1CC(O)c1ccc(Cl)c(Cl)c1 (centres undefined) is lower in “activity change, negative = decreased viability” value: -10.5% for the first, -89.6% for the second.

First: Cc1cc(C)cc(OCC(=O)N/N=C/c2ccc([N+](=O)[O-])o2)c1
Second: O=C(CNc1cccc2ccccc12)N/N=C/c1ccc([N+](=O)[O-])o1
The “activity change, negative = decreased viability” value of the first is higher: -0.821% for the first, -18.9% for the second.

Going from CC1(C(=O)N/N=C/c2ccc([N+](=O)[O-])o2)CC1(Br)Br (centres undefined) to CCOC(=O)CCc1ccc(NC(=O)/C=C/c2ccc([N+](=O)[O-])o2)cc1, the “activity change, negative = decreased viability” value falls from -10.2% to -26.9%.

Going from CC(C)n1cc(/C=C/c2cc[n+](C)cc2)c2ccccc21 to COc1ccc(-n2c(C)cc(C(=O)CCl)c2C)cc1, the “activity change, negative = decreased viability” value rises from -9.9% to -8.15%.

Compared with CCOC(=O)c1nnn(-c2ccc([N+](=O)[O-])cc2[N+](=O)[O-])c1C, Cc1ccc(NC(=O)CN(C)C(=O)Cn2ncc(Cl)c(Cl)c2=O)cc1 is higher in “activity change, negative = decreased viability” value: -24.6% for the first, 69.3% for the second.
